For 42 sequences, binding signal results are on record in publication PMC7819943, “Rice protein-binding microarrays: a tool to detect cis-acting elements near promoter regions in rice”.

Whole data set: some 39,000 sequences, median “fluorescence intensity (a.u.)” near 4,300, cut for the highest 2% near 39,000. The entries come from a sample that favours the highest values as a whole.

The target in this test is T1, OsSMF1 (Oryza sativa, UniProt Q6ZLB0 1-436).
T1 sequence: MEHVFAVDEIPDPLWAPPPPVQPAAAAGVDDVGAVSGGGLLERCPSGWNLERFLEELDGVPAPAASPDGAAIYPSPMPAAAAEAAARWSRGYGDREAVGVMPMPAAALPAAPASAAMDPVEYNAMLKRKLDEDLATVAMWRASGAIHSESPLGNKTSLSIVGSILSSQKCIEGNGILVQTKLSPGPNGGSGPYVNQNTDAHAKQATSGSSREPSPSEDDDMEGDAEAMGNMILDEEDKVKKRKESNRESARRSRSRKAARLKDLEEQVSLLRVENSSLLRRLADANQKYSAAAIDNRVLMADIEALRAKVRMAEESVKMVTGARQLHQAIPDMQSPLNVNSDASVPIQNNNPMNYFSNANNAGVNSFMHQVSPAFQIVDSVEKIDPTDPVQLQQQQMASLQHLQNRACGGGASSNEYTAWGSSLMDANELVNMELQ
The experiment in a line: protein-binding microarray (RPBM); PBS, 2% BSA, 51.3 ng/ul salmon testes DNA, 50 uM zinc acetate, 200 nM TF, 25 C, 1 h; high values mean tight binding. Conditions: protein: recombinant; tags: N-terminal polyhistidine and DsRed monomer fusion (pET32a); chain copies: 2; label: CyDye5-dUTP incorporated in the synthesized complementary strand; 3' TTTTT single-stranded linker to array surface; dsDNA, one strand shown. The method, boiled down:
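Binding signal is reported as fluorescence intensity per feature (arbitrary units) from an Axon 4000B scanner. Incubation used 200 nM of each Ni–NTA-purified, N-terminally polyhistidine- and DsRed-fused transcription factor from E. coli BL21-CodonPlus on a double-stranded custom Agilent array for 1 h at 25 °C, with 50 µM zinc acetate in the buffer, followed by washing.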
Consider “GTTTGGAATTTTGGATAGAAATTCCGGGCGTGACACATCGCGGAGTCACCTAGTGCAG”, for which the binding signal was 5880 fluorescence intensity (a.u.).

On to “AATCAACAAATAACTAATATTCTTACATCAGCTACTATAACGGAGTCACCTAGTGCAG”, for which the binding signal is 28600 fluorescence intensity (a.u.). In the case of “TCTTCCTCAAAGTAAAATAGAAGCTAGGGCTAAGAGCCCACGGAGTCACCTAGTGCAG” it was 65100 fluorescence intensity (a.u.); in that of “GGAAGCGGCTGCTGACAATGGGGATTAGATAGGCTAAGGGCGGAGTCACCTAGTGCAG”, 3700 fluorescence intensity (a.u.). In the case of “GTCAGTGGCTCAGTGCCACCCGTAGTGTACTGCCACTCCGCGGAGTCACCTAGTGCAG” it was 3370 fluorescence intensity (a.u.); in that of “ATCTAATTGCCACATAAGCACTACGTCAATAACACGTTAGCGGAGTCACCTAGTGCAG”, 10100 fluorescence intensity (a.u.). The figure for “GTTTAATGGGTTGATGTGGCATGCTTACATATAGGTTTTACGGAGTCACCTAGTGCAG” is 5830 fluorescence intensity (a.u.); for “CCGTGCTACAGCTGGCTACAAATATGTAGCCCTATGCTCTCGGAGTCACCTAGTGCAG” it is 18300 fluorescence intensity (a.u.). With “GCAATCTTTGCCTTGGTCCTCTTGAAGTCTTTGGCGGTATCGGAGTCACCTAGTGCAG”, the binding signal is 27700 fluorescence intensity (a.u.).

Regarding “TTTATGGATAGAAGATGCACCGGCCAGGTCATGAAGATCACGGAGTCACCTAGTGCAG”, the binding signal was 4050 fluorescence intensity (a.u.). In the case of “CCACGCTATCCCATGCGATTCGAGAAGGTTCCACACACACCGGAGTCACCTAGTGCAG” it was 41300 fluorescence intensity (a.u.); in that of “TTCCCGGTCTCTTATTATCCATATCATAAGTAAATTAGTTCGGAGTCACCTAGTGCAG”, 7670 fluorescence intensity (a.u.); in that of “TATGACATGTGGGCCAACTGCCAAGCAGCCTTACTTGACGCGGAGTCACCTAGTGCAG”, 3360 fluorescence intensity (a.u.). The figure for “CTTTTGGCAAAATCCGTGATGCAGCATCGATCCCTGTCAACGGAGTCACCTAGTGCAG” is 39800 fluorescence intensity (a.u.). The figure for “GGCGGCCACGGGCTCCGGCGGAGGGCGGCGTGGTGGCGGCCGGAGTCACCTAGTGCAG” is 14400 fluorescence intensity (a.u.).

As to “GGGGAAGGAGAAGAGGAAGGAGAGGGGAGGAGGAGGAGGGCGGAGTCACCTAGTGCAG”, the binding signal is 3770 fluorescence intensity (a.u.). As for “GTCTTTCTTCAATTGTTATTATTGTCATAAATCAGGAGAACGGAGTCACCTAGTGCAG”, the binding signal was 22600 fluorescence intensity (a.u.). In the case of “GTAGTCGTAATGTCATCGTCATCGACATCGATGTGTTGCTCGGAGTCACCTAGTGCAG” it was 4940 fluorescence intensity (a.u.); in that of “AAATAGAAAGCCCAAACGGATATTTCTTCCTGAGAGCCACCGGAGTCACCTAGTGCAG”, 35600 fluorescence intensity (a.u.). For “AACCCTAGCCACTCTCGTTTCATTGGTCTGACTTATTGGGCGGAGTCACCTAGTGCAG”, the binding signal was 14700 fluorescence intensity (a.u.).

Consider “GAGCGCGAGCTGCTCTCCTCTCCTCCCGCCCCGCGTCGCCCGGAGTCACCTAGTGCAG”, for which the binding signal was 11500 fluorescence intensity (a.u.). Consider “AACGTCGGTTCCCAAACATTTGTTTTCCTTACCAATCGGGCGGAGTCACCTAGTGCAG”, for which the binding signal is 3490 fluorescence intensity (a.u.). In the case of “GGCCCACGTGGGTCCCACACTGACTCAGCTGCCACGTGGGCGGAGTCACCTAGTGCAG” it was 38600 fluorescence intensity (a.u.); in that of “CAAAAGGACCATGGTGTGTGGATGACATGACTAGTGAGGCCGGAGTCACCTAGTGCAG”, 4650 fluorescence intensity (a.u.); in that of “TACCGTCCCTCAACTTTATGTCGAGTCTATATGACATACCCGGAGTCACCTAGTGCAG”, 4220 fluorescence intensity (a.u.). The figure for “AGAAGAGAATGGAGTGGAGCTGACATGTGGGCTCCACCATCGGAGTCACCTAGTGCAG” is 3950 fluorescence intensity (a.u.).

Take “GTGGTGTTACGCTACTCGTGCAGTAGTGCCTCATCATGGGCGGAGTCACCTAGTGCAG”: the binding signal was 3500 fluorescence intensity (a.u.). The figure for “TGTGTCATGGCTGATGTCAGCTCAGCATATATATATTCAGCGGAGTCACCTAGTGCAG” is 14900 fluorescence intensity (a.u.); for “AACTCCTCGCCACCACGCCGCTTTATTCTCTAAGAACCCCCGGAGTCACCTAGTGCAG” it is 40700 fluorescence intensity (a.u.).

Turning to “CAGTGTTACATCATCGACCGGTTATCATCTTTGTTTCGATCGGAGTCACCTAGTGCAG”, the binding signal is 3580 fluorescence intensity (a.u.). In the case of “GCTCGAATTGCCACGTAAGCGCCACGTCAATGCCACGTCACGGAGTCACCTAGTGCAG” it was 65500 fluorescence intensity (a.u.); in that of “AAATCACACCCACGCTCGTGCCCATTGGGTCGGGTATCCGCGGAGTCACCTAGTGCAG”, 3550 fluorescence intensity (a.u.). For the sequence “TGTTTATTGGCTTTGTCATATGATAAATGAATTAATTGTTCGGAGTCACCTAGTGCAG”, the binding signal is 30500 fluorescence intensity (a.u.). In the case of “TTTGATGCTGATTATAGGAAAATGTAAATGTTTCTATATACGGAGTCACCTAGTGCAG” it was 39500 fluorescence intensity (a.u.). The figure for “CCCAATCCGAACGGGACAGCTGCCCACGTGCGACCCATGTCGGAGTCACCTAGTGCAG” is 4920 fluorescence intensity (a.u.); for “GCCGTGGGAATGGCTGAGGATTAGTGCGCCACGTCAGCAACGGAGTCACCTAGTGCAG” it is 37300 fluorescence intensity (a.u.). In the case of “TCCTCCATCGCCGCCTTCACCGAGTCACCGCCCGTCATCCCGGAGTCACCTAGTGCAG” it was 3380 fluorescence intensity (a.u.); in that of “ATTCGTCTGAAAATTGTGTTTCACATGCGTCATTTCTCTACGGAGTCACCTAGTGCAG”, 5080 fluorescence intensity (a.u.); in that of “CGGGAGAGAGGATCGGGAGAGATAGGGTTAGGGTTAGGGTCGGAGTCACCTAGTGCAG”, 3320 fluorescence intensity (a.u.). Consider “GTGTAAAAGTTTTGACGTGTCACATCGGATATACGGACACCGGAGTCACCTAGTGCAG”, for which the binding signal was 15300 fluorescence intensity (a.u.). With “TGATTATTTGTGAAATAAAATGAGATAAAATGTGATTTTACGGAGTCACCTAGTGCAG”, the binding signal is 28600 fluorescence intensity (a.u.).

On to “CTCCGCAGTCGTAGGCCCACGCGAACCATTCCGTGTGCAACGGAGTCACCTAGTGCAG”, for which the binding signal was 52000 fluorescence intensity (a.u.).
